# PubChem BioAssay (NCATS)
# Records with an inconclusive call do not appear. Activity calls are given as the source filed them. Calls come from the whole dose curve; as a rule, active = well fitted cell-killing curve with a large enough effect; inconclusive = small, poorly fitted or top-dose-only effect; inactive = no such curve, though single readings can be large or run the other way.
# Experiment: qHTS of pediatric cancer cell lines to identify multiple opportunities for drug repurposing: Primary screen for NB-EBc1 cells (AID 1347095)
# Conditions: NB-EBc1 neuroblastoma viability, CellTiter-Glo luminescence, 48 h; series mostly up to 46 µM; activity change, negative = cytotoxic: at the top concentration
# From the text: Drug repurposing or repositioning has been offered as a strategy for drug development in oncology programs. This approach has special potential for childhood cancers and other rare or orphan diseases, where the expected return on new drug development has been a disincentive to pharmaceuticals. […] In this project we exploit the poly-pharmacology of drugs to discover new indications via phenotypic screening of a panel of 19 well-characterized cell lines derived from solid tumors seen in children and adolescents. The goal is to identify approved drugs with previously unrecognized anticancer properties that has the potential to reveal new mechanisms and biological processes involved in carcinogenesis or drug resistance. We employed a titration-based paradigm (quantitative high-throughput screening or qHTS), where all compounds were tested at multiple concentrations for their effect on cell viability. Concentration-response curves (CRCs) were derived directly from the primary screen, and both potency and efficacy values were used to identify compounds with robust bioactivity profiles. We screened the NIH Chemical Genomics Center (NCGC) Pharmaceutical Collection (NPC) and Mechanism Interrogation Plate (MIPE) small molecule collections of approved and investigational compounds against these cell lines; and measured metabolically active cells after 48 hours of compound treatment as a proxy for cell viability. […] Assay Submitter: Nathalia J. Martinez, National Center for Advancing Translational Sciences, National Institutes of Health, Rockville, MD, USA; email: natalia.martinez@nih.gov Shen, M et al. Quantitative high-throughput phenotypic screening of pediatric cancer cell lines identifies multiple opportunities for drug repurposing. Oncotarget 2017 Dec 19;9(4):4758-4772. PMID 29435139.
# The cells were obtained from University of North Carolina (UNC), Pediatric Preclinical Testing Program (PPT), and Coriell Institute (CI). qHTS cell viability assay: Cells were assayed in growth media at a density of 500-1,000 cells/well. Five microliters of cells were dispensed into 1,536-well, white, solid-bottom, TC-treated plates (Greiner Bio One) using a multidrop dispenser and incubated at 37 degrees C, 5% CO2, under a humidified atmosphere for 5 hours. Twenty-three nanoliters of compounds and controls (neutral control DMSO or positive control bortezomib at final concentration of 2.3 µM) were subsequently transferred by Kalypsys pintool. For primary screens, the MIPE collection was tested at 11-point dilutions (final concentrations range from 0.78 nM to 46 µM) and the NPC collection at 8-point dilutions (final concentrations range from 0.59 nM to 46 µM). Compounds tested in follow-up screens were assayed at 11-point dilutions. Cells were incubated for 48 hours, followed by addition of 3 µL of CellTiter-Glo (Promega). After a 15 min incubation at room temperature, samples were analyzed for luminescence intensity using a ViewLux High-throughput CCD imager equipped with clear filters.
# Potency is the fitted concentration of half-maximal effect.
Structure (SMILES),"activity change, negative = cytotoxic",Potency
O=c1[nH]c(=O)n([C@H]2CCCO2)cc1F,-4.19% (inactive),
CC(C)n1nc(-c2cc3cc(O)ccc3[nH]2)c2c(N)ncnc21,,0.944 µM (active)
COc1cccc2c1C(=O)c1c(O)c3c(c(O)c1C2=O)C[C@@](O)(C(C)=O)C[C@@H]3O[C@H]1C[C@H](N)[C@H](O)[C@H](C)O1,,0.0531 µM (active)
CC(=O)CC(c1ccc([N+](=O)[O-])cc1)c1c(O)c2ccccc2oc1=O (stereo not given),-13.1% (inactive),
COc1c2occc2c(OC)c2c(=O)cc(C)oc12,33.7% (inactive),
Cc1c(C)n(CCN(C)C)c2ccc(C(=O)OCCN(C)C)cc12,-2.01% (inactive),
C[C@@H]1C[C@H]2[C@@H]3C[C@H](F)C4=CC(=O)C(Cl)=C[C@]4(C)[C@@]3(F)[C@@H](O)C[C@]2(C)[C@@]1(O)C(=O)CO,12.3% (inactive),
Cc1nc2n(c(=O)c1CCN1CCC(c3noc4cc(F)ccc34)CC1)CCC[C@H]2O,8.26% [at 16.1 µM] (inactive),
CCCCOc1ccc(OCCCN2CCOCC2)cc1,-2.17% (inactive),
C[C@H](CCC(=O)O)[C@H]1CC[C@H]2[C@@H]3C(=O)C[C@@H]4CC(=O)CC[C@]4(C)[C@H]3CC(=O)[C@]12C,19.9% (inactive),
C/C=C(/C(=C/C)c1ccc(O)cc1)c1ccc(O)cc1,,18.8 µM (active)
C=C1C[C@H]2[C@@H]3C=C(C)C4=CC(=O)CC[C@]4(C)[C@H]3CC[C@]2(C)[C@@]1(OC(C)=O)C(C)=O,4.76% (inactive),
C=CCc1ccc(O)c(OC)c1,23% (inactive),
N[C@H](Cc1c[nH]c2ccccc12)C(=O)O,18.3% (inactive),
COc1c(C)c2c(c(O)c1C/C=C(\C)CCC(=O)O)C(=O)OC2,,29.9 µM (active)
NCCCC[C@H](N[C@@H](CCc1ccccc1)C(=O)O)C(=O)N1CCC[C@H]1C(=O)O,13.4% (inactive),
Cc1onc(-c2c(Cl)cccc2Cl)c1C(=O)N[C@@H]1C(=O)N2[C@@H]1SC(C)(C)[C@@H]2C(=O)O,-4.18% (inactive),
COc1cc(-c2ccc(=O)[nH]n2)ccc1OC(F)F,-5.69% (inactive),
CC(=O)OCC(=O)NCCCOc1cccc(CN2CCCCC2)c1,1.43% (inactive),
CN1C(CCl)Nc2cc(Cl)c(S(N)(=O)=O)cc2S1(=O)=O (stereo not given),-1.5% (inactive),

Structure (SMILES),"activity change, negative = cytotoxic",Potency
Clc1ccc2c(c1)CCc1cccnc1C2=C1CCNCC1,-20.6% (inactive),
CCOC(=O)[C@H](CCc1ccccc1)N[C@@H](C)C(=O)N1Cc2ccccc2C[C@H]1C(=O)O,11% (inactive),
COc1ccc(OC)c(C(O)CNC(=O)CN)c1 (stereo not given),19.9% (inactive),
COc1cccc2c1C(=O)c1c(O)c3c(c(O)c1C2=O)C[C@@](O)(C(=O)CO)C[C@@H]3O[C@H]1C[C@H](N)[C@H](O)[C@H](C)O1,,0.133 µM (active)
CCN(CCCc1ccccc1)CCCc1ccccc1,-1.14% (inactive),
Cc1cc(O)c(C(C)C)cc1Cl,4.46% (inactive),
NC(=O)c1cc[n+](CC2=C(C(=O)[O-])N3C(=O)[C@@H](NC(=O)Cc4cccs4)[C@H]3SC2)cc1,-0.403% (inactive),
CCN(CCCCOC(=O)c1ccc(OC)c(OC)c1)C(C)Cc1ccc(OC)cc1 (stereo not given),0.0137% (inactive),
CN1CCC[C@@H]1c1cccnc1,-2.05% (inactive),
CCCCC(CC)CN=C(N)NC(N)=NCCCCCCN=C(N)NC(N)=NCC(CC)CCCC (stereo not given),,10.6 µM (active)
CCOC(=O)OC(C)OC1=C(C(=O)Nc2ccccn2)N(C)S(=O)(=O)c2ccccc21 (stereo not given),7.16% (inactive),
Cc1ncc(CSSCc2cnc(C)c(O)c2CO)c(CO)c1O,9.55% (inactive),
CCCCCCCCCCCCCCCCCC(=O)OCC(O)CO (stereo not given),14% (inactive),
CC[N+](CC)(CCNC(=O)C(=O)NCC[N+](CC)(CC)Cc1ccccc1Cl)Cc1ccccc1Cl,4.17% (inactive),
CC(O)C(=O)O (stereo not given),11.6% (inactive),
CC(C)(C)NC(=O)[C@@H]1CN(Cc2cccnc2)CCN1C[C@@H](O)C[C@@H](Cc1ccccc1)C(=O)N[C@H]1c2ccccc2C[C@H]1O,2.88% (inactive),
COc1cc2c(cc1OC)C(=O)C(CC1CCN(Cc3ccccc3)CC1)C2 (stereo not given),-12.1% (inactive),
NCCC(O)(P(=O)(O)O)P(=O)(O)O,6.7% (inactive),
COc1ccc(C2C(=O)c3ccccc3C2=O)cc1,21.7% (inactive),
Oc1cc(O)c2c(c1)O[C@H](c1ccc(O)c(O)c1)[C@H](O)C2,13.9% (inactive),
